From PubChem BioAssay (Tox21)
Inconclusive results are not listed. A call without a number means that no potency is given here. Calls of active or inactive are those of the source. Calls follow the shape of the full dose curve.

Biological target: Beta-2 adrenergic receptor (Homo sapiens) (UniProt P07550)
Test: Adrenergic beta2 receptor (ADRB2) small molecule agonists, cell-based qHTS assay (AID 1963593);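 also: CHO cells stably overexpressing human ADRB2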
Conditions: CHO-ADRB2 cells, cAMP HTRF, 30 min; series mostly up to 42.5 µM
Summary of the method: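 CHO cells stably over-expressing ADRB2 were plated overnight at 37C, then dosed with compounds plus a stimulation mix containing 100uM IBMX and 25uM Ro-20-1724 for 0.5hr at room temperature. cAMP was measured by HTRF competition, 1hr.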

Chain of Beta-2 adrenergic receptor (Homo sapiens) (P07550 whole entry, looked up): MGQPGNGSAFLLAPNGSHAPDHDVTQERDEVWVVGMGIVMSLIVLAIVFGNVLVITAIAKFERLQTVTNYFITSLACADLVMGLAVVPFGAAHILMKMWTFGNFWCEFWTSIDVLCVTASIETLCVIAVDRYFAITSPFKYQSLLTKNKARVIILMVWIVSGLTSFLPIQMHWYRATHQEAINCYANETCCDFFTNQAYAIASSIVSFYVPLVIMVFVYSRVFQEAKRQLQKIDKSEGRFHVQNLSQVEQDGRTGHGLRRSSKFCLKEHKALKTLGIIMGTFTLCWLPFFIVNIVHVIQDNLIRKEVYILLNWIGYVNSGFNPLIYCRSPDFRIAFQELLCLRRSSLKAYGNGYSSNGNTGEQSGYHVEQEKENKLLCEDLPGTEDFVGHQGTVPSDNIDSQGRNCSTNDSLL

Compound: CCn1cc(C(=O)O)c(=O)c2cc(F)c(N3CCN(C)CC3)cc21
- Potency: inactive

Compound: COC(=O)[C@@H]1[C@H]2C[C@H]3c4[nH]c5ccccc5c4CCN3C[C@@H]2CC[C@@H]1O
- Potency: inactive

Compound: COc1ccc(S(=O)(=O)N2c3ccc(Cl)cc3[C@@](O)(c3ccccc3Cl)[C@H]2C(=O)N2CCC[C@@H]2C(N)=O)cc1OC
- Potency: inactive

Compound: CC(=O)Oc1ccc(C2(c3ccc(OC(C)=O)cc3)C(=O)Nc3ccccc32)cc1
- Potency: inactive

Compound: C[C@]1(Cn2ccnn2)[C@H](C(=O)O)N2C(=O)C[C@H]2S1(=O)=O
- Potency: inactive

Compound: Cc1ccc2nc(N)[nH]c(=O)c2c1Sc1ccncc1
- Potency: inactive

Compound: CCCCCCCCCCCCCC(=O)OCC
- Potency: inactive

Compound: O=C(NCCN1CCOCC1)c1ccc(Cl)cc1
- Potency: inactive

Compound: C(=C/c1ccccc1)/c1ccccc1
- Potency: inactive

Compound: Nc1nc2c(ncn2COCCO)c(=O)[nH]1
- Potency: inactive

Compound: C=CCN1CCc2nc(N)sc2CC1
- Potency: inactive

Compound: O=c1[nH]sc2cc(Cl)ccc12
- Potency: inactive

Compound: OCCNCc1ccccc1
- Potency: inactive

Compound: O=C(O)CCCC[P+](c1ccccc1)(c1ccccc1)c1ccccc1
- Potency: inactive

Compound: COc1cnc(NS(=O)(=O)c2ccc(N)cc2)nc1
- Potency: inactive

Compound: CCCCCCCCCCCCCCC1CO1 (stereo not drawn)
- Potency: inactive

Compound: C=CC(=O)OCCCCCCCCCC
- Potency: inactive

Compound: CC(=O)N(CC(O)CN(C(C)=O)c1c(I)c(C(=O)NCC(O)CO)c(I)c(C(=O)NCC(O)CO)c1I)c1c(I)c(C(=O)NCC(O)CO)c(I)c(C(=O)NCC(O)CO)c1I (stereo not drawn)
- Potency: inactive

Compound: Cc1nc(-c2ccc(Cl)cc2)oc1COC(C)(C)C(=O)O
- Potency: inactive

Compound: C/C=C(/C(=C/C)c1ccc(O)cc1)c1ccc(O)cc1
- Potency: inactive

Compound: C=CC(=O)OCCOCCOC(=O)C=C
- Potency: inactive

Compound: CC1(C)Cc2cccc(N)c2O1
- Potency: inactive

Compound: Nc1cnn([C@@H]2O[C@H](CO)[C@@H](O)[C@H]2O)c(=O)n1
- Potency: inactive

Compound: C/C=C/C(=O)CC
- Potency: inactive

Compound: Nc1ncnc(Nc2ccccc2)n1
- Potency: inactive

Compound: CC/C=C\CCOC(=O)c1ccccc1O
- Potency: inactive

Compound: CO[Si](C)(OC)c1ccccc1
- Potency: inactive

Compound: C[N+]1(CC2COC(c3ccccc3)(C3CCCCC3)O2)CCCCC1 (stereo not drawn)
- Potency: inactive

Compound: O=S(=O)(O)c1ccc(Cl)cc1
- Potency: inactive

Compound: Cc1cc(O)ccc1N
- Potency: inactive

Compound: Cc1nnc(C(=O)NC(C)(C)c2nc(C(=O)NCc3ccc(F)cc3)c(O)c(=O)n2C)o1
- Potency: inactive

Compound: OC(CCCN1CCCCC1)(c1ccccc1)c1ccccc1
- Potency: inactive

Compound: C[N+](C)(C)CC(O)CC(=O)[O-] (stereo not drawn)
- Potency: inactive

Compound: C[C@]12C=CC(=O)C=C1[C@@H](F)C[C@@H]1[C@@H]2[C@@H](O)C[C@@]2(C)[C@H]1CC[C@]2(O)C(=O)CO
- Potency: inactive

Compound: CCCCCCCCCCCc1ccccc1
- Potency: inactive

Compound: CCOC(=O)Cc1cccc2ccccc12
- Potency: inactive

Compound: Cc1ccccc1C#N
- Potency: inactive

Compound: C[N+]1(CC2COC(c3ccccc3)(c3ccccc3)O2)CCCCC1 (stereo not drawn)
- Potency: inactive

Compound: CC1=CC[C@H](C(C)C)C=C1
- Potency: inactive

Compound: CC(C)COC(=O)c1ccccc1
- Potency: inactive

Compound: C#Cc1ccc(-c2ccccc2F)cc1
- Potency: inactive

Compound: C/C(=N\O)c1ccc(OCC(=O)N2CCCCC2)cc1
- Potency: inactive

Compound: Oc1cn2c(n1)Nc1ccc(Cl)c(Cl)c1C2
- Potency: inactive

Compound: O=C(O)C(=O)Cc1c[nH]c2ccccc12
- Potency: inactive

Compound: N#CCC(=O)NN
- Potency: inactive

Compound: COc1ccc(-n2nc(C(F)F)cc2-c2ccc(S(C)=O)cc2)cc1 (stereo not drawn)
- Potency: inactive

Compound: N#C[C@@H]1CC(F)(F)CN1C(=O)CNC1CC2CCC(C1)N2c1ncccn1 (stereo partly drawn)
- Potency: inactive

Compound: O=C=NCc1cccc(CN=C=O)c1
- Potency: inactive
